hgDAF-12 ag: H. glycines DAF-12 receptor agonists, primary screen, cell-based, luminescence, HEK293, GAL4 fusion, UAS-luciferase | activation, % at 6.8 µM | Nuclear hormone receptor DAF-12 (Heterodera glycines), GAL4 fusion | HEK293 GAL4-hgDAF12 UAS-luciferase reporter, agonist luminescence; normalized to butyrate control | actives 1.8% (n = 370,000) | AID 687014, 2013;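 active means activation above a cutoff set at the mean of all screened compounds plus 3 SD, cut at about 10% in these data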;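 further: 0% = DMSO wells and 100% = sodium butyrate wells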
SMARCA2 act: SMARCA2 (BRM) function activators, primary screen, cell-based, luminescence, high throughput. activation, % at 9.1 µM. MG213 cells, MMTV-luciferase reporter, dexamethasone, overnight. actives 1% (n = 370,000); in the data active means activation above about 7.8%;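 further: 0% = vehicle wells and 100% = reference activator wells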
DAX1 inh-1: DAX1 (NR0B1) inhibitors on StAR promoter, primary screen, cell-based, luminescence, SF-1 (NR5A1), full-length DAX-1; HEK293T StAR-luciferase reporter, SF-1/DAX-1 repression relief; inhibition, % at 6.8 µM; actives 1.1% (n = 370,000);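 active means inhibition above the mean over all tested compounds plus 3 SD, cut at about 3.6% in these data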;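 further: 0% = DAX-1 cells with DMSO and 100% = cells lacking DAX-1 with DMSO; higher inhibition means more luminescence from relief of DAX-1 repression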
DAX1 inh-2: DAX1 (NR0B1) inhibitors, primary screen, cell-based, HEK293, Gal4-DAX1, luciferase luminescence. HEK293 Gal4-DAX1 luciferase reporter. inhibition, % at 6.75 µM. actives 0.99% (n = 340,000). AID 504766, 2011;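 active means inhibition above the mean over all tested compounds plus 3 SD, cut at about 4.2% in these data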;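 further: 0% = DAX1-transfected cells with DMSO and 100% = empty-vector control cells with DMSO; inhibition shows as a rise in luminescence from relieved DAX1 repression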
Target sequence (P51843 207-470 limits assumed): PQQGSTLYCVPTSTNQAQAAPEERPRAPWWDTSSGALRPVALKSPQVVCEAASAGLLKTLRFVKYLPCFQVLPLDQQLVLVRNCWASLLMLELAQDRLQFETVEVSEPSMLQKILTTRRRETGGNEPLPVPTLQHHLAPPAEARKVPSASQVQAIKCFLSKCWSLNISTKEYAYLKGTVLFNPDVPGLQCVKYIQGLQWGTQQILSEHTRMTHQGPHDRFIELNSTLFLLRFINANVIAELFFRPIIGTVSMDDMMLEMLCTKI
ssDAF-12 act: S. stercoralis DAF-12 nuclear receptor activators, primary screen, cell-based, luminescence, HEK293, GRIP1 co-expression, lit1-tk-luc; HEK293 ssDAF-12/GRIP1 lit1-tk-luc reporter; % of 3 µM dafachronic acid response; activation, % at 6.8 µM; actives 1% (n = 370,000); AID 652126, 2013;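 active means activation above the mean over all tested compounds plus 3 SD, cut at about 0.9% in these data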;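 further: 0% = DMSO-only wells and 100% = 3 µM delta7-dafachronic acid wells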
hcDAF-12 act: H. contortus DAF-12 nuclear receptor activators, primary screen, cell-based, luminescence, HEK293, lit1-tk-luc reporter | HEK293 hcDAF-12 lit1-tk-luc reporter; 0% DMSO, 100% Δ7-dafachronic acid | AID 652067, 2013 | activation, % at 6.8 µM | actives 1.4% (n = 370,000);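 active means activation above the mean of all tested compounds plus 3 SD, cut at about 5.5% in these data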;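 further: 100% = response to 3 µM Δ7-dafachronic acid high control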
DAX1 inh confirm: DAX1 (NR0B1) inhibitors relieving SF-1 repression, confirmation, cell-based, luminescence, HEK293T, full-length DAX-1, SF-1 activated StAR promoter | shares compounds with DAX1 inh-1 | HEK293T StAR-promoter luciferase reporter, SF-1/DAX-1 repression | inhibition, % at 6.8 µM | actives 87% (n = 2,400) | AID 652134, 2013;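 active means inhibition above the average of every tested compound plus 3 SD, cut at about 3.8% in these data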;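 further: 0% = DAX-1 cells with DMSO and 100% = no DAX-1 control cells with DMSO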
SF1 mutant ctr: StAR reporter signal changes without DAX1, counter-screen for DAX1 inhibitor project, cell-based, luminescence, AF-2 mutant SF-1, transactivation. shares compounds with DAX1 inh-1. HEK293 StAR-luciferase, SF-1 AF2 mutant. inhibition, % at 6.8 µM. actives 78% (n = 2,400);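 active means inhibition above the mean of all tested compounds plus 3 SD, cut at about 3% in these data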;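 further: 0% = DAX-1 transfected cells with DMSO and 100% = cells without DAX-1 with DMSO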
LXR ag: LXR agonists, Gal4 luciferase reporter, confirmation, counter-screen for hcDAF-12 agonist project, cell-based, luminescence, HEK293, H. contortus campaign | HEK293 Gal4-LXR tk-luc reporter, 24 h; normalized: DMSO 0%, positive control 100% | activation, % at 6.8 µM | 3,400 tested, under 10 active | shares compounds with hcDAF-12 act | AID 743027, 2013;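 active means mean percent activation of the reporter above a cutoff set as the average over tested compounds plus their standard deviation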
Target sequence (P55055 whole entry, looked up, the tested form may be a part): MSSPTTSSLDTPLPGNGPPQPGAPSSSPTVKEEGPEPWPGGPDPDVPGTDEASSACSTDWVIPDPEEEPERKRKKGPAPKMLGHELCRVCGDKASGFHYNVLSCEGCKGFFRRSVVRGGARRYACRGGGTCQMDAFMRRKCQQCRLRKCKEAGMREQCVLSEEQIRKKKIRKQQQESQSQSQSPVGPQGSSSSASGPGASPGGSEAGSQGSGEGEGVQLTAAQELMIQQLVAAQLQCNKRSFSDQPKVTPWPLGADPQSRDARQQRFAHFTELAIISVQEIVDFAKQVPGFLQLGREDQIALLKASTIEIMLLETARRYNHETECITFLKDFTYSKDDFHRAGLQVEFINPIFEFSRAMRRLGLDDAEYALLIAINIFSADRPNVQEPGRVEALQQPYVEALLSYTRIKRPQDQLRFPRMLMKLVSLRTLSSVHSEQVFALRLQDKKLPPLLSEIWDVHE
hcDAF12 ag: H. contortus DAF-12 receptor agonists, confirmation, cell-based, luminescence, HEK293, lit1-tk-luc, triplicate; HEK293 hcDAF-12 lit1-tk-luc reporter; % of Δ7-dafachronic acid response; AID 743032, 2013; shares compounds with hcDAF-12 act; actives 61% (n = 3,400); activation, % at 6.8 µM;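 active means mean activation across triplicate tests above the threshold derived from the earlier primary screen, cut at about 5.5% in these data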;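 further: 0% = DMSO only wells and 100% = 3 µM Δ7-dafachronic acid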
hgDAF12 conf: H. glycines DAF-12 receptor agonists, confirmation, cell-based, luminescence, HEK293, GAL4-LBD fusion; shares compounds with hgDAF-12 ag; HEK293 GAL4-hgDAF12 luciferase reporter, agonist mode; percent of butyrate response; activation, % at 6.8 µM; actives 80% (n = 3,300);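 active means mean activation over triplicate wells above the hit cutoff derived from the earlier primary screen, cut at about 11% in these data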;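 further: 0% = DMSO low control and 100% = 2 mM sodium butyrate high control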
LXR ag 2: LXR agonists, Gal4 luciferase reporter, confirmation, counter-screen for hgDAF-12 agonist project, cell-based, luminescence, HEK293, H. glycines campaign | shares compounds with hgDAF-12 ag | 24 h | activation, % at 6.8 µM | 3,300 tested, under 10 active;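 active means mean activation of the triplicate above a set limit carried over from the primary screen, none filed active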
An asterisk follows results filed as active; nt = not tested or not shown. Compounds with a hit are over-represented: about 4.8% of the library has one in this group of screens.

SMILES	hgDAF-12 ag	SMARCA2 act	DAX1 inh-1	DAX1 inh-2	ssDAF-12 act	hcDAF-12 act	DAX1 inh confirm	SF1 mutant ctr	LXR ag	hcDAF12 ag	hgDAF12 conf	LXR ag 2
CC1C2CC(C/C2=N/NC(=O)c2cccs2)C1(C)C (configuration not stated)	13.5*	3.0	5.0*	2.9	0.0	2.9	1.0	0.8	nt	nt	-0.1	0.0
c1ccc2nc3c(nc2c1)[nH]c1ccccc13	18.3*	7.1	4.6*	3.2	1.7*	7.0*	13.7*	7.6*	1.9	10.7*	17.3*	0.7
C=CCn1c(C)cc(C(=O)Cn2nc(C(=O)O)c3ccccc3c2=O)c1C	15.3*	7.9*	5.0*	1.9	0.9*	1.7	10.2*	4.0*	nt	nt	13.2*	0.7
CN(CCc1ccccn1)C(=O)c1ccc(Sc2ccccc2Cl)c([N+](=O)[O-])c1	-1.1	-4.5	-1.1	nt	-1.4	-3.8	nt	nt	nt	nt	nt	nt
O=C(Nc1nccs1)c1cc(Cl)nc2ccccc12	2.1	0.1	0.2	1.7	0.0	1.9	nt	nt	nt	nt	nt	nt
Cc1cc2c(c(=O)o1)[C@@]1(C(=O)N(C)c3ccccc31)C1=C(CCC1=O)O2	-0.1	-6.2	-0.6	nt	-1.3	-0.8	nt	nt	nt	nt	nt	nt
COc1ccccc1CC(=O)Nc1ccccc1O	3.2	2.1	-0.3	0.7	-1.3	-0.2	nt	nt	nt	nt	nt	nt
C[C@H]1[C@H](N)CC[C@@]23CCCN2C(=O)CCC[C@@H]13	-1.5	nt	nt	nt	-1.6	-0.3	nt	nt	nt	nt	nt	nt
C[C@H]1COc2cc(N3CCCC3)ccc2S(=O)(=O)N1	0.1	-2.7	-0.7	nt	-1.1	1.9	nt	nt	nt	nt	nt	nt
CCC(=O)Nc1cccc2cccnc12	-0.5	-3.5	0.3	0.0	-1.6	0.7	nt	nt	nt	nt	nt	nt
Clc1ccc(/C=N/Nc2ccccn2)cc1	9.7	1.8	1.5	3.5	-0.4	1.7	nt	nt	nt	nt	nt	nt
CCOc1ccc(/C=C\C(C)=N\O)cc1	13.5*	6.8	4.9*	2.4	0.4	1.6	8.2*	6.9*	nt	nt	13.4*	0.5
COc1cc(NC(=O)/C=C/c2ccccc2[N+](=O)[O-])cc(OC)c1	0.9	2.7	0.6	0.3	-1.3	0.8	nt	nt	nt	nt	nt	nt
O=C(CSc1nnc(NC(=O)c2ccc(F)cc2)s1)NCc1ccco1	13.9*	7.2	6.5*	0.1	-0.1	-0.4	9.3*	5.1*	nt	nt	12.2*	0.5
CCCC(=O)N1CCCC(c2cc(C(=O)Nc3ccc4c(c3)OCO4)no2)C1 (configuration not stated)	18.0*	0.3	4.7*	nt	-0.5	2.5	4.4*	2.3	nt	nt	12.7*	0.6
CC(=O)Nc1nc(C2COc3ccccc3O2)cs1 (configuration not stated)	13.9*	5.7	5.8*	0.7	0.2	6.7*	11.3*	5.1*	1.2	6.1*	15.3*	0.9
C/C(=N/NC(=O)c1cccs1)c1ccc(N2CCOCC2)cc1	19.8*	2.6	4.7*	3.6	0.2	6.0*	3.5	1.7	nt	nt	5.1	0.2
Cc1ccc(-c2nc3ccc([N+](=O)[O-])cc3[nH]2)cc1	17.8*	3.5	9.2*	-2.4	-0.1	7.1*	13.8*	6.7*	1.3	7.1*	17.7*	1.0
C[C@H](O)[C@@H]1C(=O)N2CCc3c([nH]c4c(-c5ccccc5)cccc34)[C@@H]2C[C@@H]1N(C)C(=O)c1ccco1	0.3	-0.6	0.3	nt	-1.0	0.7	nt	nt	nt	nt	nt	nt
CC(=O)CSc1nc2cc3c(cc2cc1C#N)OCCO3	27.2*	7.1	7.9*	0.3	0.0	11.8*	13.5*	4.9*	2.1	10.1*	19.4*	1.6
CC(=O)Oc1ccc(/C=N/NC(=S)Nc2ccccc2)cc1	17.2*	3.5	5.0*	2.7	-0.5	5.6	14.8*	8.4*	nt	nt	16.4*	0.8
COc1ccc(C2=NOC(C(=O)Nc3c(C)n(C)n(-c4ccccc4)c3=O)C2)cc1OC (configuration not stated)	-2.4	-6.5	0.2	-0.3	-1.6	-0.3	nt	nt	nt	nt	nt	nt
Clc1ccc(OCCSc2ncccn2)c(Br)c1	20.7*	5.4	5.5*	4.4*	1.8*	6.4*	15.5*	8.1*	nt	nt	22.4*	0.8
Nc1nnnn1/N=C/c1ccc(O)cc1	-1.4	-0.5	0.4	2.2	-1.3	-1.1	nt	nt	nt	nt	nt	nt

Bioassay records: PubChem, The Scripps Research Institute Molecular Screening Center
